MRP resist rev: MRP-mediated drug resistance reversal; H69AR cells + 2 uM doxorubicin, CellTiter-Glo, 72 h; differential viability (reversal), % at 10 µM; hit rate 0.04% among 85,000;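 active = viability drop by adding the cancer drug above about 55%, with treated viability meeting a 40% cutoff, limit read from the data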;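 note: viability without doxorubicin minus viability with 2 µM doxorubicin for each compound; larger differential means the compound sensitizes cells more to doxorubicin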
CYP2C9 activ: increases human cytochrome P450 2C9 activity | P11712 | recombinant CYP2C9, luciferin-H conversion, luminescence; active compounds read high; factor 1 = untreated enzyme, 0 = blocked | activation factor at 5 µM | hit rate 1.4% among 96,000 | AID 1024;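 active = activation factor of 2 or more for CYP2C9 at a 5 µM dose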;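 note: 0 = sulfaphenazole-blocked wells and 1 = vehicle-only wells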
CYP2C19 inh: blocks human cytochrome P450 2C19. hit rate 21% among 96,000. AID 778. P33261. inhibition, % at 5 µM. CYP2C19 Supersomes, luciferin-H EGE luminescence, 30 min;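 active = CYP2C19 inhibition above a set limit at 5 µM in the primary screen, cut at about 50% in these data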;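 note: plate controls were negative control wells for no effect and 2.5 mM tranylcypromine positive control for full effect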
CYP2C9 inh: blocks human cytochrome P450 2C9 | P11712 | CYP2C9 Supersomes, luciferin-H conversion, luminescence | inhibition, % at 5 µM | hit rate 20% among 96,000;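 active = blocking of liver enzyme CYP2C9 beyond about 50% at 5 µM, limit read from the data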
CYP2C19 activ: activators of human cytochrome P450 2C19. recombinant CYP2C19, luciferin-H EGE luminescence; active compounds read high; 0 = fully inhibited enzyme, 1 = untreated enzyme. 96,000 tested, under 10 active. activation factor at 5 µM. AID 1025. P33261;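 active = activation factor of at least 2 at 5 µM in the primary screen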;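 note: 0 = wells with 2.5 mM tranylcypromine and 1 = vehicle-only wells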
MRP1 act: activates MRP-1; H69AR cells + doxorubicin, viability rescue, CellTiter-Glo; viability increase, % at 10 µM; hit rate 0.61% among 140,000; AID 799;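 active = viability gain under doxorubicin at or above a set limit, the compound median plus 3 SD, cut at about 4.7% in these data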;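 note: MRP-1 overexpressing cells given doxorubicin 25 µM after compound pretreatment; 18-22 h compound pretreatment then 72 h with doxorubicin before readout; 0% = doxorubicin-only wells and 100% = vehicle-treated cells without doxorubicin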
* = called active by the depositor; x = not tested or not shown. Compounds with a hit are over-represented: about 21% of the library has one in this group of screens.

SMILES	MRP resist rev	CYP2C9 activ	CYP2C19 inh	CYP2C9 inh	CYP2C19 activ	MRP1 act
CCCSc1nnc(Cn2c(=O)sc3ccccc32)n1-c1ccccc1	-1	0.3	82*	68*	0.2	-1
Cn1c(=O)c(C(=O)CSc2nncs2)c(N)n(Cc2ccccc2)c1=O	-14	0.4	91*	62*	0.1	1
Cc1ccc(-c2nc3ncccc3o2)cc1NC(=O)COc1ccccc1	5	0.9	8	10	0.9	-4
O=C(CCn1nc(-c2ccccc2)c2ccccc2c1=O)N1CCN(c2ccccc2)CC1	25	0.1	90*	85*	0.1	-2
O=C(NCc1ccccn1)C1CC(c2ccc(F)cc2)=NO1 (stereo not given)	3	1	20	0	0.8	-3
COc1cccc(S(=O)(=O)NCc2ccc(C(=O)NCC3CCCO3)cc2)c1 (stereo not given)	9	0.9	15	6	0.9	-1
N#Cc1cnc(SCC(=O)NNC(=O)COc2cccc3ccccc23)nc1N	x	x	x	x	x	-3
CC(C)c1ccc(NC(=O)C2CC(=O)N=C(N)S2)cc1 (stereo not given)	12	1.1	2	-11	1	0
O=C(Cc1ccc(-c2ccccc2)cc1)N1CCOCC1	22	0.3	74*	65*	0.3	0
CN(C(=O)Nc1ccc(Cl)cc1Cl)[C@H]1c2cc(Br)ccc2OC[C@H]1CO	x	0.1	41	87*	0.6	-1
Cc1ccc(Cl)cc1N1CCN(C(CC(C)C)c2nnnn2CC2CCCO2)CC1 (stereo not given)	11	0.8	34	22	0.7	-2
O=C1C2C(C(=O)N1/N=C/c1cccc([N+](=O)[O-])c1)C1C=CC2C12CC2 (stereo not given)	x	x	x	x	x	-3
CCOC(=O)c1ccccc1NC(=O)CSc1nc(N)cc(N)n1	10	x	x	x	x	-1
O=C(Nc1ccccc1)c1ccc(CSc2ncccn2)cc1	x	0.6	44	43	0.6	-1
Cc1cc(=O)[nH]c(SCC(=O)c2ccc(C(C)C)cc2)n1	x	0.9	34	12	0.7	0
O=C(N/N=C\c1ccc(Sc2ccccn2)o1)c1cccc(F)c1	x	0.4	59*	60*	0.4	-3
O=C(c1ccccc1)C1CCc2occc2C1=O (stereo not given)	7	0.9	24	6	0.8	1
CN(C)C(CNS(=O)(=O)c1ccc(Br)cc1)c1cccnc1 (stereo not given)	-17	x	x	x	x	-3
O=C(O)C1CC=CCC1C(=O)Nc1ccc(S(=O)(=O)N2CCCc3ccccc32)cc1 (stereo not given)	-3	0.4	-8	63*	1.1	-1
COCc1cc(C)nc(NC2CCCCC2)c1C#N	18	1	-4	4	1	-3
Oc1ccc(CNCC2COc3ccccc3O2)cc1 (stereo not given)	x	1	56*	1	0.4	-3
O=C(Nc1cccc(F)c1)C1CC(=O)N(c2ccc(Cl)cc2)C1 (stereo not given)	3	0.3	88*	71*	0.1	-1

Bioassay records deposited in PubChem by several laboratories.
